LYPLA2 inh – LYPLA2 inhibitors, primary screen, counter-screen for PME1 inhibitor project, biochemical, fluorescence polarization, FP-Rh probe ABPP; recombinant LYPLA2; inhibition, % at 5.9 µM; 320,000 compounds, 0.38% hits; AID 2177, 2009;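 active means inhibition above the screen-wide mean plus 3 SD, limit set per campaign, cut at about 26% in these data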;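 further: 0% = LYPLA2 with DMSO and 100% = wells lacking LYPLA2 enzyme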
PREPL inhibitor – PREPL enzyme inhibitors, primary screen, biochemical, fluorescence polarization. Prolyl endopeptidase-like (Homo sapiens), Q4J6C6. recombinant PREPL, fluorescence polarization activity-based probe. inhibition, % at 5.96 µM. 320,000 compounds, 0.68% hits. AID 2751, 2010; in the data active means inhibition above about 43%;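 further: 0% = enzyme with DMSO and 100% = wells lacking enzyme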
Fam108B counter – mouse Fam108B serine hydrolase inhibitors, primary screen, counter-screen for RBBP9 inhibitor project, biochemical, fluorescence polarization. recombinant Fam108B, FP-Rh probe fluorescence polarization. inhibition, % at 9.51 µM. 300,000 compounds, 0.33% hits. AID 1947, 2009;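 active means inhibition above the screen mean inhibition plus 3 SD, computed separately per campaign, cut at about 18% in these data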;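 further: inhibitors lower polarization as less probe binds the enzyme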
PME-1 primary – PME-1 inhibitors via competitive probe labeling, primary screen, biochemical, fluorescence polarization, FP-Rh probe, HTS; Protein phosphatase methylesterase 1 (Homo sapiens), Q9Y570; recombinant PME-1; inhibition, % at 5.9 µM; 320,000 compounds, 0.53% hits;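 active means inhibition above the campaign mean of all compounds plus 3 SD, cut at about 26% in these data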;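 further: competitive labeling of PME-1 active site by serine hydrolase directed probe; 0% = PME-1 with DMSO and 100% = wells lacking PME-1 enzyme; inhibitors block probe labeling so polarization falls and inhibition rises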
Target sequence (Q9Y570 whole entry, looked up): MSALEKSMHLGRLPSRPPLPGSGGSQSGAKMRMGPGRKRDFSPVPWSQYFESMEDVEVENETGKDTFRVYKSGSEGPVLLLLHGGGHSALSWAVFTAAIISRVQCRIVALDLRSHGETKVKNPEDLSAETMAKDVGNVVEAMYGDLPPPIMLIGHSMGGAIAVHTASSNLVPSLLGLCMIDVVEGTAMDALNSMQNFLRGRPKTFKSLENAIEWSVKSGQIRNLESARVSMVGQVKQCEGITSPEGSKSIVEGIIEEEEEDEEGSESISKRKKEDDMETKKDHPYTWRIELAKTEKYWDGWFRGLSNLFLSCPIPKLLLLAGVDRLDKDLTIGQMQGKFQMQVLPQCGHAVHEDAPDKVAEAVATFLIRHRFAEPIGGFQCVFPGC
LYPLA1 inh – LYPLA1 inhibitors, primary screen, counter-screen for PME1 inhibitor project, biochemical, fluorescence polarization, FP-Rh probe ABPP | Acyl-protein thioesterase 1 (Homo sapiens), O75608 | recombinant LYPLA1 | inhibition, % at 5.9 µM | 320,000 compounds, 0.16% hits | AID 2174, 2009;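 active means inhibition above the mean of all tested compounds plus 3 SD, set per campaign, cut at about 14% in these data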;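 further: inhibitors block serine hydrolase probe labeling of LYPLA1 so polarization falls; 0% = enzyme with DMSO and 100% = wells lacking LYPLA1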
Target sequence (O75608 whole entry, looked up): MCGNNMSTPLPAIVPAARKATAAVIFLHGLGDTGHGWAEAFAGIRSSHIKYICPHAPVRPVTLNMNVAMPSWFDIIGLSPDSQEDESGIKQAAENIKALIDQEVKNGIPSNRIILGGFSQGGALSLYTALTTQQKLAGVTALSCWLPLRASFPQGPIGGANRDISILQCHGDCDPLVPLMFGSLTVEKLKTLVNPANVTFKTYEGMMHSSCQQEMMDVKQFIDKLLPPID
LYPLA2 conf – LYPLA2 inhibitors, retest, confirmation, counter-screen for PME1 inhibitor project, biochemical, fluorescence polarization, FP-Rh probe ABPP. shares compounds with LYPLA2 inh. recombinant LYPLA2. inhibition, % at 5.9 µM. 1,100 compounds, 72% hits;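 active means mean inhibition across replicates above the hit cutoff set in the primary screen, cut at about 26% in these data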;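 further: blocked labeling of the enzyme by serine hydrolase FP-Rh probe lowers polarization; 0% = enzyme with DMSO and 100% = wells lacking LYPLA2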
LYPLA2 gel ABPP – LYPLA2 inhibitors in proteome, late-stage follow-up, gel-based competitive ABPP, fluorescence, assay provider; rhLYPLA2 in mouse brain proteome, gel ABPP FP-Rh; inhibition, % at 20 µM; shares compounds with LYPLA2 inh; 150 compounds, 30% hits;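 active means inhibition of LYPLA2 enzyme probe labeling above about 50%, limit read from the data; inactive means inhibition below that limit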;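 further: loss of FP-Rh probe labeling of the LYPLA2 gel band measured as band density; 0% = DMSO only control band and 100% = blank gel background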
An asterisk follows results filed as active. Rows were chosen to be rich in hits. Some 1.3% of all compounds tested hit in one or more screens of this group.

`O=C(O)COc1ccc(/C=N/NC(=O)COc2nsnc2N2CCOCC2)cc1` gave LYPLA2 inh 4, PREPL inhibitor 4, Fam108B counter 4, PME-1 primary 6 and LYPLA1 inh -3.
COc1cc2[nH]c3c(Cl)ncnc3c2cc1OC was read as LYPLA2 inh -1, PREPL inhibitor 4, Fam108B counter 4, PME-1 primary -5 and LYPLA1 inh -2.
For CC(C)CSC1=NSC2=NC(=O)/C(=C\c3ccccc3)C(=N)N12 the results were LYPLA2 inh -8, PREPL inhibitor -8, Fam108B counter 2, PME-1 primary -10 and LYPLA1 inh -6.
CCCCC1CCC(c2nc(-c3ccccn3)no2)CC1 (configuration not stated) was read as LYPLA2 inh 29*, PREPL inhibitor -12, Fam108B counter 2, PME-1 primary -7, LYPLA1 inh 8 and LYPLA2 conf 38*.
`COc1cc(/C=C2/C(=O)NN(c3cccc(Cl)c3)C2=O)cc(OC)c1O` gave LYPLA2 inh 8, PREPL inhibitor 7, Fam108B counter 3, PME-1 primary 6 and LYPLA1 inh 1.
For COc1ccc(CCN2C(=O)CC(NNc3ccc([N+](=O)[O-])cc3)C2=O)cc1OC (configuration not stated) the results were LYPLA2 inh 51*, PREPL inhibitor 1, Fam108B counter -2, PME-1 primary 5, LYPLA1 inh 1, LYPLA2 conf 54* and LYPLA2 gel ABPP 17.
Screening CCCCNc1nnc(SCC(=O)c2c(N)n(C3CC3)c(=O)[nH]c2=O)s1 returned PREPL inhibitor 29.
`COc1ccc(CCNC(=O)c2c(O)c3ccccc3[nH]c2=O)cc1` gave LYPLA2 inh 2, PREPL inhibitor 18, Fam108B counter -3, PME-1 primary -7 and LYPLA1 inh 1.
COC(=O)N/N=C/c1ccccc1OCCOc1ccc(OC)cc1 was read as LYPLA2 inh 35*, PREPL inhibitor 4, Fam108B counter -1, PME-1 primary -6, LYPLA1 inh 1 and LYPLA2 conf 42*.
CNC(=O)c1nc(C)c(C2(C)CC(c3cccc([N+](=O)[O-])c3)=NO2)s1 (configuration not stated) was read as LYPLA2 inh 26*, PREPL inhibitor 2, Fam108B counter 3, PME-1 primary 2, LYPLA1 inh 2 and LYPLA2 conf 29*.
For COc1ccc(CNC(=O)CS(=O)(=O)Cc2nc(-c3cccc(OC)c3)oc2C)cc1 the results were LYPLA2 inh -3, PREPL inhibitor 0, Fam108B counter -4, PME-1 primary 3 and LYPLA1 inh 0.
`O=C(COC(=O)c1cncc(Br)c1)NCc1ccc(Cl)cc1` gave LYPLA2 inh 27*, PREPL inhibitor -6, Fam108B counter -2, PME-1 primary -2, LYPLA1 inh 0 and LYPLA2 conf 0.
Screening CCCCn1c(CN2CCN(c3cccc(Cl)c3)CC2)nc2c1c(=O)[nH]c(=O)n2C returned LYPLA2 inh 2, PREPL inhibitor 26, Fam108B counter -2, PME-1 primary 7 and LYPLA1 inh -1.
`O=Cc1cccn1-c1nccc(-c2ccco2)n1` gave LYPLA2 inh 7, PREPL inhibitor -11, Fam108B counter -1, PME-1 primary -5 and LYPLA1 inh 2.
Cc1ccc(C(=O)O)cc1-c1ccc(/C=C2\SC(=O)N(CC(=O)Nc3ccccc3)C2=O)o1 was read as LYPLA2 inh 27*, PREPL inhibitor 3, Fam108B counter -3, PME-1 primary -7, LYPLA1 inh -4 and LYPLA2 conf 26*.
CCOC(=O)N1CCN(C(=O)CN(C)S(=O)(=O)c2ccc(OCC)cc2)CC1 was read as LYPLA2 inh -3, PREPL inhibitor 9, Fam108B counter 1, PME-1 primary -6 and LYPLA1 inh -4.
For CCN1C(=NCCc2cccs2)N[C@@H](c2cccs2)C(C(=O)OC)=C1C the results were LYPLA2 inh 4, PREPL inhibitor 11, Fam108B counter -3, PME-1 primary 4 and LYPLA1 inh 3.
`COc1ccccc1NC(=O)NCCN1CCN(c2cccc(Cl)c2)CC1` gave LYPLA2 inh 43*, PREPL inhibitor -9, Fam108B counter -4, PME-1 primary 5, LYPLA1 inh 6 and LYPLA2 conf 32*.
`Cc1noc(C)c1S(=O)(=O)Nc1ccc(C(=O)N2CCN(c3cccc(Cl)c3)CC2)cc1` gave LYPLA2 inh 30*, PREPL inhibitor 20, Fam108B counter 6, PME-1 primary 1, LYPLA1 inh 5 and LYPLA2 conf 25.
COc1cccc(N2CCN(C(=O)c3ccc(CSc4nc5ccncc5[nH]4)cc3)CC2)c1 was read as LYPLA2 inh 31*, PREPL inhibitor 10, Fam108B counter -1, PME-1 primary 3, LYPLA1 inh 3 and LYPLA2 conf 22.
`C[C@H](NC(=O)[C@@H]1CSC2c3ccccc3C(=O)N21)C(=O)NCc1c(F)cccc1Cl` (some centres not stated) gave LYPLA2 inh 5, PREPL inhibitor 18, Fam108B counter 1, PME-1 primary 7 and LYPLA1 inh -5.
CCCCCCOc1ccc(OC(=O)c2ccncc2)cc1 was read as LYPLA2 inh 47*, PREPL inhibitor -4, Fam108B counter -6, PME-1 primary -6, LYPLA1 inh 8 and LYPLA2 conf 56*.
Screening O=C(COc1ccc(S(=O)(=O)NCc2ccccc2)cc1Cl)NCc1ccncc1 returned LYPLA2 inh 41*, PREPL inhibitor -7, Fam108B counter 1, PME-1 primary 9, LYPLA1 inh -2 and LYPLA2 conf 46*.
Screening O=C(OCC(=O)N1CCCCCC1)c1cccc(Cl)c1 returned LYPLA2 inh 1, PREPL inhibitor 3, PME-1 primary -2 and LYPLA1 inh 0.
`O=C(COC(=O)Cc1ccc(Cl)cc1)NCc1cccs1` gave PREPL inhibitor 4.

Source: PubChem (The Scripps Research Institute Molecular Screening Center)
